Screening results (PubChem)
KB-3-1 cytotox = kills parental KB-3-1 adenocarcinoma cells; KB-3-1 viability, CellTiter-Glo ATP luminescence, 72 h; actives 1.4% (n = 400,000); Potency, µM (series often up to 46.1 µM), actives largely listed as cytotoxic; AID 1347075; further: potency means the concentration at half of the fitted maximal effect; nearly all actives have a fitted effect of over 60% in size
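Cytotoxicity in the drug-sensitive parental line KB-3-1 was scored as loss of CellTiter-Glo luminescence following 72 h incubation with compound. Values come from curve fitting of normalized concentration-response data.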
IL1B secr inh = inflammasome signaling inhibition, IL-1 beta readout | activity change, % at 57.5 µM | AID 743279 | THP-1 LPS/ATP IL-1B secretion, AlphaLISA, 16 h; hits give low values | actives 4.7% (n = 360,000); in the data active means activity change below about -50%; inconclusive means mostly about -30% to -49%
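THP-1 cells pretreated 1 hr with compounds (up to 57.5 uM final), then stimulated with LPS (250 ng/mL final) plus ATP (1.25 mM final); secreted IL-1B measured by AlphaLISA after 16 hr, decreased signal indicating inhibition.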
HT1080-NT tox = kills 2HG-producing HT-1080-NT fibrosarcoma cells | actives 1.6% (n = 360,000) | Potency, µM (series often up to 46.1 µM), for inactives: top-dose activity, negative = less viability, usual class: cytotoxic | AID 686970 | HT-1080-NT fibrosarcoma viability, CellTiter-Glo ATP luminescence, 48 h;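 further: NT is the 2HG producing partner of a matched IDH1 knockdown line; potency means the concentration at half of the fitted maximal effect; 0% = DMSO-treated cells and -100% = media-only wells without cells; nearly all actives have a fitted effect of over 55% in size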
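750 cells/well, RPMI + 5% FBS; 2 h settle, compound pin-transfer, 48 h at 37 degrees C. CellTiter-Glo 10 min RT, luminescence. Normalized to DMSO and media-only wells.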
HT1080 IDH1KD tx = toxicity to HT-1080 IDH1 knockdown cells (counter line). HT-1080 IDH1 knockdown viability, ATP luminescence, 48 h. Potency, µM (titrated, usually from 46.1 µM), for inactives: at the top dose activity, negative = toxicity, most hits filed as cytotoxic. actives 2% (n = 360,000);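 further: potency means the concentration at half of the fitted maximal effect; 0% = DMSO wells and -100% = cell-free medium wells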
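Viability of IDH1-knockdown HT-1080 fibrosarcoma cells was assessed by CellTiter-Glo after 48 h at 37 °C with titrated compound; concentration-effect curves were classified by fit quality and response size.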
KB-V1 MDR tox = KB-V1 MDR subline cytotoxicity | KB-V1 MDR cells viability, CellTiter-Glo, 72 h | actives 3.4% (n = 400,000) | Potency, µM (top dose mostly 46.1 µM), hits mostly cytotoxic | AID 1347076; further: potency means the concentration at half of the fitted maximal effect; nearly all actives have a fitted effect of over 60% in size
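Cells of the MDR subline KB-V1 are plated, dosed with compound at multiple concentrations, and incubated 72 h at 37 degrees C; CellTiter-Glo is then added and luminescence read after 10 min.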
* = called active by the depositor; i = inactive; ? = inconclusive; / = not tested or not shown. In the library only some 8.8% were active in any assay of this set; here they are far more common. Unless noted, the call rests on the fitted dose curve; in most records, active means well fitted curve in the direction sought with a large enough effect; inconclusive means small, poorly fitted or top-dose-only effect, or another doubt; inactive means no such curve, though single readings can be large; an effect the other way counts as inactive or inconclusive. Unless noted, on the % scale 0 is the no-effect control and ±100 the full control effect.

SMILES	KB-3-1 cytotox	IL1B secr inh	HT1080-NT tox	HT1080 IDH1KD tx	KB-V1 MDR tox
COc1ccc(N(C(=O)c2snc(C(N)=O)c2N)C(C(=O)NCc2ccccc2)c2ccc(F)cc2)c(OC)c1 (configuration not stated)	i	?	?	?	i
COc1ccc(-c2nc3ccc(C)cn3c2CC2CCCCC2)cc1OC	?	-20.9	?	?	i
COc1ccc2nc(C)cc(SCC(=O)N/N=C/c3cccc4ccccc34)c2c1	?	-56.3*	11.2µM*	6.31µM*	5.8µM*
CCc1noc(C)c1C(=O)N1CCN(S(=O)(=O)c2cc(C)ccc2C)CC1	/	18.6	2.3%	6.3%	/
CC(C)C[C@H]1CN=C(Nc2ccccc2)N1CC1CCC(C(C)(C)C)CC1 (some centres not stated)	i	-87.3*	-8.0%	?	?
N=C1C(c2nc3ccccc3[nH]2)=C(O)CN1c1ccccc1	23.1µM*	78.0	-8.2%	-27.7%	?
COc1ccc(C2(CNC(=O)c3ccc(OC)c([N+](=O)[O-])c3)CCCCC2)cc1OC	i	-15.1	3.0%	21.7%	2.59µM*
C=CCN1C(=O)NC(c2ccc(OC)cc2)(C(F)(F)F)S/C1=C(\C#N)c1nnc(N2CCOCC2)n1-c1ccccc1 (configuration not stated)	i	-52.4*	?	3.4%	i
C=CCN(c1ccc(OC)cc1)S(=O)(=O)c1ccc(Cl)c(C(=O)OCC(=O)c2c(N)n(C)c(=O)n(C)c2=O)c1	i	-7.9	1.0%	2.8%	16.4µM*
Cc1c(/C=N/O)sc2ccccc12	?	?	14.9%	15.7%	20.6µM*
O=c1c2cccnc2n(Cc2ccccc2F)c(=O)n1Cc1ccccc1Cl	i	/	/	/	i
CCc1ccc(CNC(=O)Cn2nc(-c3ccccc3)ccc2=O)cc1	i	-87.2*	-7.8%	-17.4%	i
Nc1cc(=O)[nH]c(SCCOc2ccccc2)n1	?	5.7	5.4%	1.3%	5.17µM*
CC(NS(=O)(=O)c1ccc(OCC(=O)NCc2ccccn2)cc1)c1ccccc1 (configuration not stated)	i	4.1	14.0%	8.9%	i
CCOC(=O)c1c(C)[nH]c(C(=O)COC(=O)CCSc2ccccc2)c1C	?	15.7	-1.4%	-5.7%	1.64µM*
CC(C)NC(=O)Nc1cccc2c1O[C@H](CN(C)C(=O)NC1CCCCC1)[C@H](C)CN([C@H](C)CO)C2=O	i	15.1	-1.9%	-4.2%	i
Cc1ccc(C(=O)NC(NC(=S)Nc2ccc(S(N)(=O)=O)cc2)C(Cl)(Cl)Cl)cc1 (configuration not stated)	?	-76.3*	-6.0%	-4.7%	i
NC(=O)C1CCN(c2ncc(-c3cccc(N4CCCC4)c3)s2)CC1	i	/	/	/	?
Cc1ccc(-c2nc(CS(=O)(=O)CC(=O)N3CCc4ccccc4C3)c(C)o2)cc1	18.4µM*	-16.6	2.0%	-13.8%	?
COc1ccc(C(C)=O)cc1CSc1nnc(-c2ccc(Cl)cc2)n1-c1ccccc1	?	-23.3	?	?	14.6µM*
CC1CN(Cc2ccco2)C(=S)NC1=O (configuration not stated)	i	2.1	8.4%	15.8%	i
COC(=O)c1[nH]c2ccc(F)cc2c1NS(=O)(=O)c1ccc(F)c(C)c1	?	-17.6	0.9%	15.2%	16.4µM*
Cc1cc(C)c(NC(=S)NC(NC(=O)c2ccccc2)C(Cl)(Cl)Cl)c(C)c1 (configuration not stated)	?	-74.8*	?	?	?
CC1(C(=O)NCc2ccco2)Cc2c(-c3cccc(C(F)(F)F)c3)ccnc2O1 (configuration not stated)	6.51µM*	56.8	?	?	?
N#Cc1ccc(Oc2nc(C(N)=O)cc(-c3ccccc3)n2)cc1	i	-11.3	6.6%	-0.4%	?
SMILES	KB-3-1 cytotox	IL1B secr inh	HT1080-NT tox	HT1080 IDH1KD tx	KB-V1 MDR tox
O=c1ccc2cc3c(-c4ccccc4)coc3cc2o1	18.4µM*	-4.5	-18.3%	-5.2%	6.51µM*
CCCC(C(=O)NNC(=O)c1cc(C)oc1C)c1ccccc1 (configuration not stated)	i	1.3	0.0%	16.2%	i
COc1cccc(C(=O)Nc2sc3c(c2C(=O)O)CCCC3)c1	18.4µM*	-13.5	?	-28.6%	?
CCN1CCN(S(=O)(=O)c2ccc(Cl)c(C(=O)N(C)C(c3ccccc3)c3ccccc3)c2)CC1	i	-75.4*	-26.2%	-22.0%	i
Cc1ccc(C(C)C)c(OCc2ccc(C(=O)N/N=C/c3ccc(O)c(O)c3)cc2)c1	?	-100.4*	-25.8%	?	?
CCOC(=O)c1nc(NNC(=O)c2ccc([N+](=O)[O-])cc2)sc1C	18.4µM*	-6.9	?	7.31µM*	?
CCCCN(CCCC)S(=O)(=O)c1ccc(C(=O)Nc2nnc(COC)o2)cc1	?	30.1	?	11.6µM*	?
COC(=O)c1cc(Cl)c(NC(=O)c2ccc(C(C)(C)C)cc2)cc1OC	i	22.4	?	11.2µM*	i
CNC(=O)COc1ccc(Nc2nnc(-c3ccc(C)c(S(N)(=O)=O)c3)c3ccccc23)cc1	i	75.0	12.5%	12.5%	?
CC(C)c1c(C(=O)N/N=C/c2ccoc2)nnn1-c1nonc1N	i	-1.1	-0.5%	0.0%	i
CCOc1ccccc1NC(=O)c1cc2c(=O)[nH]c3ccccc3c2s1	i	/	/	/	i
O=c1c2ccccc2nc2n1CCN2Cc1ccc(Cl)cc1	16.4µM*	-78.0*	?	-23.2%	4.61µM*
Cn1c(C(=O)OC(C(=O)NCc2ccco2)c2ccncc2)cc2sccc21 (configuration not stated)	i	6.9	2.1%	-1.8%	3.66µM*
O=C1S/C(=C\c2ccc(O)c([N+](=O)[O-])c2)C(=O)N1Cc1cccc([N+](=O)[O-])c1	i	37.7	-5.4%	8.9%	?
COc1ccc(OCC(O)Cn2c(=N)n(Cc3ccccc3)c3ccccc32)cc1 (configuration not stated)	?	-96.6*	?	11.2µM*	?
CC(C)NC(=O)c1c(O)c2ccccc2[nH]c1=O	?	?	?	3.16µM*	i
Fc1ccc(CNC(=S)Nc2cccc(C(F)(F)F)c2)cc1	?	0.0	?	?	20.6µM*
COc1cc(/C(O)=C(\C#N)c2nc3ccccc3[nH]2)cc(OC)c1OC	i	?	-0.6%	4.7%	i
CCOc1ccc(C(=O)Nc2ccc(-c3nn[nH]n3)cc2)cc1[N+](=O)[O-]	i	/	/	/	?
CCOc1ccc2[nH]c(=O)c(CN(Cc3ccco3)C(=O)c3ccc(Br)cc3)cc2c1	?	2.3	-13.5%	-9.4%	23.1µM*
COc1ccccc1CN1CCCC(C(=O)N(C)Cc2ccccc2)C1 (configuration not stated)	i	-0.6	-3.6%	-19.3%	i
